Experimental data: PubChem BioAssay (NCI)
Compounds without any hit were thinned out: in the full panel of roughly 79,000, 15% have a hit. Unmarked numbers belong to inactive results. Activity calls are given as the source filed them. No stated cut-off is given here; in the data, active means growth inhibition above about 70%; inactive means the rest.

What was measured:
[1] = NCI Yeast Anticancer Drug Screen. Data for the rad50 strain (AID 155);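 further: 0% = growth of vehicle-only cultures of the same strain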; conditions: S. cerevisiae rad50 strain growth inhibition; at 50.0 µM; stronger effect = higher value
How it was run: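 Readout: growth inhibition relative to vehicle-treated cultures. Compound exposure was carried out in a genetically defined yeast strain deficient in DNA damage repair.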

[2] = NCI Yeast Anticancer Drug Screen. Data for the mec2-1 strain (AID 157); conditions: S. cerevisiae mec2-1 strain, at 50.0 µM, stronger effect = higher value
How it was run: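 Compounds were applied to mec2-1 yeast cells. Their growth was then compared with that of vehicle-treated cultures to give growth inhibition.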

[3] = NCI Yeast Anticancer Drug Screen. Data for the sgs1 mgt1 strain (AID 161);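 further: 0% = growth of cultures given vehicle only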; conditions: S. cerevisiae sgs1 mgt1 strain, at 50.0 µM, stronger effect = higher value
How it was run: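 Growth of a repair-deficient yeast mutant was monitored after compound treatment and expressed as inhibition relative to vehicle-treated cultures.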

[4] = NCI Yeast Anticancer Drug Screen. Data for the cln2 rad14 strain (AID 165);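 further: 0% = growth equal to vehicle treated cultures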; conditions: S. cerevisiae cln2 rad14 strain, at 50.0 µM, stronger effect = higher value
How it was run: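 Strain: cln2 rad14 yeast, altered in cell cycle control and DNA damage repair. Read-out: growth inhibition vs vehicle.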

[5] = NCI Yeast Anticancer Drug Screen. Data for the bub3 strain (AID 167); conditions: S. cerevisiae bub3 mutant strain, at 50.0 µM, stronger effect = higher value
How it was run: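 Readout: yeast growth inhibition, expressed relative to vehicle-only wells. The test organism is a mutant strain from a panel with lesions in DNA repair or checkpoint genes.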

[6] = NCI Yeast Anticancer Drug Screen. Data for the mlh1 rad18 strain (AID 175); conditions: S. cerevisiae mlh1 rad18 strain growth inhibition; at 50.0 µM; stronger effect = higher value
How it was run: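 A repair-deficient yeast strain is exposed to test compound, and growth is scored relative to vehicle-treated controls.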

`CC(=O)c1ccccc1C(C)c1ccc(C)c2ccccc12` (stereo not drawn) showed a growth inhibition [1] of -1.65%, a growth inhibition [2] of 12.4% and a growth inhibition [3] of 6.75%. The growth inhibition [4] was -11.8%, the growth inhibition [5] was 2.95% and the growth inhibition [6] was 2.3%.
Compound `CN(C)c1ccc2c(N(C)C)cc(N(C)C)[n+](C)c2c1` has a growth inhibition [1] of 7.8%, a growth inhibition [2] of -23.1% and a growth inhibition [3] of -12.8%. It also gave a growth inhibition [4] of 15.2%, a growth inhibition [5] of -2% and a growth inhibition [6] of -22.4%.
Work on `CCOC(=O)C1=NC(c2ccccc2)N(c2ccccc2)C1c1ccccc1` (stereo not drawn) yielded a growth inhibition [1] of -9%, a growth inhibition [2] of -8.5% and a growth inhibition [3] of 17.9%. For the same compound, the growth inhibition [4] was -0.75%, the growth inhibition [5] was 10.3% and the growth inhibition [6] was 8.3%.
In the case of `CCN(CC)CCOC(=O)c1ccc(N)c2ccccc12`, the growth inhibition [1] is reported as -3.8%, the growth inhibition [2] is reported as 12.2% and the growth inhibition [3] is reported as -14.3%. The growth inhibition [4] was -22.4%, the growth inhibition [5] was 5.5% and the growth inhibition [6] was 6.85%.
`CN1c2ccccc2SC1(C)CCC(=O)O` (stereo not drawn) gave a growth inhibition [1] of 21.5%, a growth inhibition [2] of 35.9% and a growth inhibition [3] of 37.6%. The growth inhibition [4] was 6%, the growth inhibition [5] was 29.6% and the growth inhibition [6] was 7.65%.
`CN(C)C1CS(=O)(=O)C1c1ccccc1` (stereo not drawn) gave a growth inhibition [1] of 19.6%, a growth inhibition [2] of 9% and a growth inhibition [3] of 7.1%. For the same compound, the growth inhibition [4] was -19.5%, the growth inhibition [5] was 8.3% and the growth inhibition [6] was 1.45%.
With `C=CCC[P+](c1ccccc1)(c1ccccc1)c1ccccc1` the growth inhibition [1] was 37.2%, the growth inhibition [2] was 34.1% and the growth inhibition [3] was 28.2%. For the same compound, the growth inhibition [4] was -3.4%, the growth inhibition [5] was 9.1% and the growth inhibition [6] was 8.75%.
Compound `CC(C)(OC(=O)c1ccc([N+](=O)[O-])cc1)C1CC1` has a growth inhibition [1] of -12.1%, a growth inhibition [2] of 1.55% and a growth inhibition [3] of -23.6%. The growth inhibition [4] was -28.9%, the growth inhibition [5] was -11.1% and the growth inhibition [6] was -24.4%.
In the case of `CCOC(=O)COc1cc2c(cc1Cc1ccc3c(c1)OCO3)OCO2`, the growth inhibition [1] is reported as 0.6%, the growth inhibition [2] is reported as 1.95% and the growth inhibition [3] is reported as -0.7%. It also gave a growth inhibition [4] of 5.65%, a growth inhibition [5] of 16.2% and a growth inhibition [6] of 0.95%.
In the case of `COC(=O)C1(C)CCCC2(C)C1CCC13OC1C1(C(C)C)OC1CC23` (stereo not drawn), the growth inhibition [1] is reported as 5.1%, the growth inhibition [2] is reported as -20.6% and the growth inhibition [3] is reported as 11.1%. For the same compound, the growth inhibition [4] was -26.4%, the growth inhibition [5] was -3% and the growth inhibition [6] was 8.2%.
In the case of `NC(=O)CN(CC(N)=O)C(N)=O`, the growth inhibition [1] is reported as -14.6%, the growth inhibition [2] is reported as -18% and the growth inhibition [3] is reported as -20.2%. The growth inhibition [4] was 5.15%, the growth inhibition [5] was -10.3% and the growth inhibition [6] was -23.6%.
In the case of `Nc1nc(N)c2nc(C(=O)O)c(C(=O)O)nc2n1`, the growth inhibition [1] is reported as -20.6%, the growth inhibition [2] is reported as -8.2% and the growth inhibition [3] is reported as -11.5%. For the same compound, the growth inhibition [4] was -15.8%, the growth inhibition [5] was -19% and the growth inhibition [6] was -4.2%.
With `C=C1C(=O)OC2CCCC(O)C12` (stereo not drawn) the growth inhibition [1] was 2.35%, the growth inhibition [2] was 2.45% and the growth inhibition [3] was -6.55%. For the same compound, the growth inhibition [4] was -39%, the growth inhibition [5] was -12.2% and the growth inhibition [6] was 1.9%.
Compound `c1ccc(CCN2CCCCCCCC2)nc1` has a growth inhibition [1] of 1.35%, a growth inhibition [2] of 7.9% and a growth inhibition [3] of -4.35%. The growth inhibition [4] was -23.2%, the growth inhibition [5] was -8.95% and the growth inhibition [6] was -0.35%.
In the case of `CCC1(CC)C(=O)OC(=O)C1(CC)CC`, the growth inhibition [1] is reported as -6.05%, the growth inhibition [2] is reported as 6.7% and the growth inhibition [3] is reported as 2.8%. For the same compound, the growth inhibition [4] was -8.2%, the growth inhibition [5] was -10.9% and the growth inhibition [6] was -10.4%.
In the case of `CCCCCCCC[N+](C)(C)C`, the growth inhibition [1] is reported as -48.8%, the growth inhibition [2] is reported as -44.5% and the growth inhibition [3] is reported as -26.6%. The growth inhibition [4] was 11.5%, the growth inhibition [5] was -28.7% and the growth inhibition [6] was -39.8%.
With `COC(=O)C(=O)c1c(C(=O)OC)nc2nnc(N)n2c1C1CC1` the growth inhibition [1] was -5.6%, the growth inhibition [2] was 11.8% and the growth inhibition [3] was 7.75%. The growth inhibition [4] was -17.9%, the growth inhibition [5] was -5.35% and the growth inhibition [6] was 4.25%.
With `N#CC1CNC(=S)N=C1c1ccccc1` (stereo not drawn) the growth inhibition [1] was 11.5%, the growth inhibition [2] was 17.8% and the growth inhibition [3] was 17.9%. The growth inhibition [4] was -74.6%, the growth inhibition [5] was 0.9% and the growth inhibition [6] was 12.1%.
Work on `Cc1cc(S(=O)(=O)Cl)ccc1Cl` yielded a growth inhibition [1] of 14.6%, a growth inhibition [2] of 1.3% and a growth inhibition [3] of -0.6%. It also gave a growth inhibition [4] of -29.2%, a growth inhibition [5] of 9.05% and a growth inhibition [6] of 7.6%.
`Nc1ccc([N+](=O)[O-])cc1F` showed a growth inhibition [1] of -18.6%, a growth inhibition [2] of -9.05% and a growth inhibition [3] of -9.85%. It also gave a growth inhibition [4] of -20.9%, a growth inhibition [5] of 3.95% and a growth inhibition [6] of -0.95%.
Compound `CN(CCO)CC(O)Cn1cnc2c(N)ncnc21` (stereo not drawn) has a growth inhibition [1] of -12.5%, a growth inhibition [2] of -17.8% and a growth inhibition [3] of -31.5%. For the same compound, the growth inhibition [4] was 10.7%, the growth inhibition [5] was -19.4% and the growth inhibition [6] was 19.8%.
Compound `CCOC(=O)NC(Nc1ccc(C(=O)O)cc1)(C(F)(F)F)C(F)(F)F` has a growth inhibition [1] of -5.75%, a growth inhibition [2] of -10.8% and a growth inhibition [3] of -38.5%. The growth inhibition [4] was 18.6%, the growth inhibition [5] was 4.65% and the growth inhibition [6] was 11.4%.
With `COC(=O)/C(=N\NC(N)=O)C(C#N)c1ccccc1` (stereo not drawn) the growth inhibition [1] was -12.5%, the growth inhibition [2] was -1.85% and the growth inhibition [3] was -5.75%. The growth inhibition [4] was -29.9%, the growth inhibition [5] was 6.7% and the growth inhibition [6] was -4.8%.
`COC(=O)C1CCC(=O)N1Cc1csc(-c2ccccc2)n1` (stereo not drawn) gave a growth inhibition [1] of -12.1%, a growth inhibition [2] of -6.95% and a growth inhibition [3] of -6.8%. For the same compound, the growth inhibition [4] was -24.7%, the growth inhibition [5] was -14.8% and the growth inhibition [6] was -11.8%.
With `Nc1ccncc1CCc1ccccc1` the growth inhibition [1] was 5.5%, the growth inhibition [2] was -16.2% and the growth inhibition [3] was -2.05%. It also gave a growth inhibition [4] of 12.8%, a growth inhibition [5] of -18% and a growth inhibition [6] of 3.1%.
`Cc1cccc(C)c1NC(=S)NC=C(C(N)=O)C(N)=O` gave a growth inhibition [1] of -26.1%, a growth inhibition [2] of -23.6% and a growth inhibition [3] of 12.7%. For the same compound, the growth inhibition [4] was 3.1%, the growth inhibition [5] was -14.4% and the growth inhibition [6] was 10.6%.
For `O=C(O)CCC(=O)OCc1ccccc1`, the growth inhibition [1] was 3.15%, the growth inhibition [2] was 22.6% and the growth inhibition [3] was -22.1%. For the same compound, the growth inhibition [4] was -16.6%, the growth inhibition [5] was -11.2% and the growth inhibition [6] was 0.8%.
With `CCCCc1c2c(nc3c1CCC/C3=C\c1ccccc1)/C(=C/c1ccccc1)CCC2` the growth inhibition [1] was -5.05%, the growth inhibition [2] was 16.9% and the growth inhibition [3] was -1.3%. For the same compound, the growth inhibition [4] was 9.7%, the growth inhibition [5] was -0.55% and the growth inhibition [6] was 22.3%.
For `CCCC(=O)Nc1cc(/C=C/C(=O)N2C[C@H]3C[C@@]34C2=CC(=O)c2[nH]cc(C)c24)n(C)c1`, the growth inhibition [1] was 80.2% (active), the growth inhibition [2] was 89.3% (active) and the growth inhibition [3] was 83.7% (active). The growth inhibition [4] was 81.2% (active), the growth inhibition [5] was 58% and the growth inhibition [6] was 84.2% (active).
With `O=C(Cl)c1ccc2c(c1)C(=O)OC2=O` the growth inhibition [1] was 22.5%, the growth inhibition [2] was -8.9% and the growth inhibition [3] was -11.2%. The growth inhibition [4] was 5.4%, the growth inhibition [5] was 9.55% and the growth inhibition [6] was -10.4%.
For `CCCCS(=O)(=O)CCC(N)P(=O)(O)O` (stereo not drawn), the growth inhibition [1] was -26.9%, the growth inhibition [2] was -77.8% and the growth inhibition [3] was -43.2%. It also gave a growth inhibition [4] of -33.8%, a growth inhibition [5] of -6.15% and a growth inhibition [6] of -36.9%.
With `Cn1c2ccccc2c(=S)c2cc(NC(=O)CCCCC(=O)Nc3ccc4c(c3)c(=S)c3ccccc3n4C)ccc21` the growth inhibition [1] was 32.2%, the growth inhibition [2] was 22.9% and the growth inhibition [3] was 22.4%. The growth inhibition [4] was 23.5%, the growth inhibition [5] was -4.1% and the growth inhibition [6] was 23.9%.
`CCCCCCCCCCCCCCCCCC(=O)OCCCC` gave a growth inhibition [1] of 6.35%, a growth inhibition [2] of -9.9% and a growth inhibition [3] of -20.1%. The growth inhibition [4] was -20.4%, the growth inhibition [5] was 0.2% and the growth inhibition [6] was -22%.
`CCOC(=O)/C(=C\c1ccnc2ccccc12)P(=O)(OCC)OCC` gave a growth inhibition [1] of 11.7%, a growth inhibition [2] of 4% and a growth inhibition [3] of 15.4%. For the same compound, the growth inhibition [4] was 11.1%, the growth inhibition [5] was 10.3% and the growth inhibition [6] was 23.1%.
With `CCN(CC)CCCC(C)Nc1c2ccccc2nc2cc(Cl)cc(Cl)c12` (stereo not drawn) the growth inhibition [1] was 17.6%, the growth inhibition [2] was 4.15% and the growth inhibition [3] was 3.1%. It also gave a growth inhibition [4] of 10.9%, a growth inhibition [5] of 9.6% and a growth inhibition [6] of 26.8%.
Work on `O=C(c1ccc(Cl)cc1Cl)C(CS(=O)(=O)O)CS(=O)(=O)O` yielded a growth inhibition [1] of -20.9%, a growth inhibition [2] of -27.2% and a growth inhibition [3] of -5.8%. The growth inhibition [4] was -49.4%, the growth inhibition [5] was -5.6% and the growth inhibition [6] was -1.1%.
Work on `CCOP(=O)(OCC)/C(C#N)=C/c1ccc2ccccc2c1` yielded a growth inhibition [1] of -7.5%, a growth inhibition [2] of -5.05% and a growth inhibition [3] of -16.8%. It also gave a growth inhibition [4] of -16.3%, a growth inhibition [5] of 5% and a growth inhibition [6] of -13.6%.
`CCCCCCc1cc2cc(C(=O)Nc3nc(C45CC6CC(CC(C6)C4)C5)cs3)c(=O)oc2cc1O` gave a growth inhibition [1] of -16.4%, a growth inhibition [2] of -19.8% and a growth inhibition [3] of -1.15%. It also gave a growth inhibition [4] of 17.9%, a growth inhibition [5] of -16.6% and a growth inhibition [6] of -11.7%.
